HepG2 tox: counter-screen for TGF-b inhibitors: cytotoxicity in HepG2 cells | HepG2 CAGA-GFP viability, ATP luminescence, 18 h | hit rate 0.76% among 410,000 | Potency, µM (doses to about 46.1 µM), without a hit: at the highest dose activity change, negative = cytotoxicity, usual class: cytotoxic
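CellTiter-Glo luminescence gave cytotoxicity after 18 hours at 37 degrees C. The cells were HepG2 CAGA-GFP in 1% FBS DMEM, stimulated with 500 pg/mL TGF-beta after compound addition. %Activity was normalised to no-cell wells (complete cell-killing) and DMSO (no toxicity), and curves were fitted and classified.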
KB-V1 cytotox: KB-V1 MDR subline cytotoxicity. KB-V1 MDR cells viability, CellTiter-Glo, 72 h. hit rate 3.4% among 400,000. AID 1347076. Potency, µM (highest dose often 46.1 µM), most hits filed as cytotoxic; also: % is scaled to controls: 0 for no effect and ±100 for the full control effect; nearly all actives have a fitted effect of over 60% in size
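qHTS viability screen in drug-selected KB-V1 MDR cells: 72 h compound treatment at 37 degrees C, ATP luminescence end point.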
HT1080NT lethal: kills 2HG-producing HT-1080-NT fibrosarcoma cells | HT-1080-NT fibrosarcoma viability, CellTiter-Glo ATP luminescence, 48 h | Potency, µM (top dose mostly 46.1 µM), for inactives: top-dose activity, negative = less viability, actives largely listed as cytotoxic | hit rate 1.6% among 360,000 | AID 686970;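 also: NT is the 2HG producing partner of a matched IDH1 knockdown line; 0% = DMSO-treated cells and -100% = media-only wells without cells; nearly all actives have a fitted effect of over 55% in size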
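Toxicity toward the 2HG-producing NT line was scored as %Activity, normalised to DMSO and no-cell wells, from CellTiter-Glo luminescence after 48 hours' treatment.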
HT1080 IDH1KD tx: toxicity to HT-1080 IDH1 knockdown cells (counter line). Potency, µM (highest dose often 46.1 µM), without a hit: at the highest dose activity, negative = toxicity, actives largely listed as cytotoxic. HT-1080 IDH1 knockdown viability, ATP luminescence, 48 h. hit rate 2% among 360,000;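 also: 0% = DMSO wells and -100% = cell-free medium wells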
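Cytotoxicity counter-line: IDH1KD HT-1080, 48 h, CellTiter-Glo. Curves classed by r2, magnitude and activity.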
KB-3-1 cytotox: KB-3-1 parental cell cytotoxicity; AID 1347075; Potency, µM (series often up to 46.1 µM), actives largely listed as cytotoxic; hit rate 1.4% among 400,000; KB-3-1 viability, CellTiter-Glo ATP luminescence, 72 h; also: % is scaled to controls: 0 for no effect and ±100 for the full control effect; nearly all actives have a fitted effect of over 60% in size
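Multi-concentration cytotoxicity screen in KB-3-1 cells grown in DMEM lacking phenol red with 10% FBS. After 72 h at 37 °C with compound, ATP-dependent luminescence was recorded.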
TGFb inhibitor: blocks TGF-b signaling; HepG2 CAGA-GFP TGF-b/SMAD3 reporter, GFP fluorescence, 18 h; TGF-beta stimulated, 500 pg/mL final; Potency, µM (top dose mostly 46.1 µM), without a hit: at the top dose activity, negative = inhibition, actives largely listed as inhibitors; hit rate 1.2% among 410,000; AID 588855; also: % is scaled to controls: 0 for no effect and ±100 for the full control effect; nearly all actives have a fitted effect of over 65% in size
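Read-out: total well GFP (ex488/em500-530) summed from mean per-cell fluorescence. Cells: HEPG2 CAGA-GFP, 1% FBS DMEM, 18 h at 37 degrees C with 500 pg/mL final TGF-beta. Unstimulated wells served as the full-inhibition control; stimulated DMSO wells = 0%.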
An asterisk follows results filed as active; i = inactive; ? = inconclusive; . = not tested or not shown; [ ] = another dose, or the depositor's remark. Only some compounds are listed: those with a hit (about 6.6% of all), similar ones and a draw of the others. Calls follow the shape of the dose curve; as a rule, active = well fitted curve in the direction sought with a large enough effect; inconclusive = small, poorly fitted or top-dose-only effect, or another doubt; inactive = no such curve, though single readings can be large; an effect the other way counts as inactive or inconclusive. Potency is read from the fitted curve at half-maximal effect.

SMILES	HepG2 tox	KB-V1 cytotox	HT1080NT lethal	HT1080 IDH1KD tx	KB-3-1 cytotox	TGFb inhibitor
CCN(CC)C(=O)CSc1nc2ccccc2c(=O)n1OC	12%	i	6%	1%	i	-27%
COc1ccc(CC(N)c2csc(NC(=O)c3cccs3)n2)cc1 (stereo not drawn)	-26%	?	-27%	-21%	i	14µM*
O=C(Nc1ccccc1N1CCCC1)c1ccc([N+](=O)[O-])o1	-81%	?	?	?	23µM*	25µM*
CSc1nn(Cc2ccc(F)cc2)c(N)c1S(=O)(=O)c1ccc(Cl)cc1	14µM*	?	.	.	?	10µM*
CCOc1cc(CNC(=O)Cn2ncn3c(cc4cc(F)ccc43)c2=O)cc(OCC)c1OCC	-4%	i	.	.	i	-7%
COc1ccc2ncnc(NCc3cccs3)c2c1-c1ccc2c(c1)OCO2	.	i	.	.	?	.
COc1cc(C2=NOC(C(=O)NCc3ccco3)C2)cc(OC)c1OC (stereo not drawn)	-6%	2.9µM*	.	.	i	24%
CCCCC(=O)Nc1ccnc(-c2cccnc2)n1	-23%	16µM*	-19%	-10%	i	?
Cc1c(O)ccc(/C=N/Nc2ncccc2[N+](=O)[O-])c1O	-47%	?	?	-20%	?	-14%
c1ccc2c(c1)nnn2-c1ncnc2sc3c(c12)CCCC3	-34%	16µM*	1%	0%	i	?
O=C(CSCc1cnn(-c2ccccc2)c1-n1cccc1)NCc1ccc(F)cc1	-42%	.	.	.	.	?
Cc1ccc(CNC(=O)C2CC(c3cc(C(F)(F)F)cc(C(F)(F)F)c3)=NO2)o1 (stereo not drawn)	-18%	i	?	23µM*	i	-25%
CCC(C(=O)NC1CCCC1)N(C(=O)Cn1nnc(-c2ccc(C)o2)n1)C(C)(C)C (stereo not drawn)	-9%	1.2µM*	-3%	-18%	i	15%
O=C(c1cc(COc2ccc(F)cc2Cl)on1)N1CCCC(OCc2cccnc2)C1 (stereo not drawn)	2%	9.2µM*	1%	-11%	i	0%
Cc1ccc(C(=O)N2C(CC(=O)Nc3ccc(Cl)cc3)C(=O)NC3CCCCC32)cc1 (stereo not drawn)	0%	?	5.8µM*	5.2µM*	?	-28%
C=CCN(c1ccc(OC)cc1)S(=O)(=O)c1ccc(Cl)c(C(=O)OCC(=O)c2c(N)n(C)c(=O)n(C)c2=O)c1	7%	16µM*	1%	3%	i	0%
CC(C)c1ccc(CNc2nc(NCC3CC3)nc3ccsc23)cc1	14µM*	?	23µM*	18µM*	?	?
COc1cc(C(=O)N/N=C(\C)c2ccc3c(c2)OCO3)cc(OC)c1OC	-1%	5.2µM*	2.1µM*	3.7µM*	4.6µM*	?
Cc1cc(N2CCOCC2)c(F)cc1C(=O)c1ccccc1	7%	18µM*	-4%	-10%	i	-12%
COc1ccc(NC(=O)N2CCN(S(=O)(=O)c3ccc4c(ccn4C)c3)CC2)cc1OC	-10%	i	.	.	i	?
CCN(CC)c1ccc(/C=N/NC(=O)Cc2nnc(NC(=O)Nc3ccccc3)s2)cc1	-157%	i	21µM*	15µM*	i	?
O=C(CC1OC(=O)c2ccccc21)Nc1ccc(Cl)c(S(=O)(=O)N2CCCCC2)c1 (stereo not drawn)	8.9µM*	?	-7%	-21%	i	0%
CNc1ccccc1C(C)(C)c1cc(-c2ccc(F)cc2)no1	-28%	?	-10%	-20%	8.2µM*	?
CCOc1ccc(NC(=O)Cn2nc(SC)c(S(=O)(=O)c3ccccc3)c2N)cc1	-1%	i	.	.	i	-29%
Cc1cccc(NC(=S)N/N=C/c2cccc(O)c2)c1C	-17%	6.5µM*	?	?	3.3µM*	?
SMILES	HepG2 tox	KB-V1 cytotox	HT1080NT lethal	HT1080 IDH1KD tx	KB-3-1 cytotox	TGFb inhibitor
Cn1ccnc1C(O)c1cc(C(C)(C)C)c(O)c(C(C)(C)C)c1 (stereo not drawn)	-81%	i	16µM*	5%[9.24 µM]	i	16µM*
O=C(CN1C(=O)COc2ccc(S(=O)(=O)N3CCCCCC3)cc21)NCCc1ccccc1	-26%	.	.	.	.	-28%
Cc1ccc(CSC2=Nc3ccccc3C3=NC(CCC(=O)NCCc4ccccc4)C(=O)N23)cc1 (stereo not drawn)	-32%	i	.	.	i	?
CC(=O)n1cc(N(C(=O)CCl)c2ccc([N+](=O)[O-])cc2)c2ccccc21	10µM*	?	23µM*	?	?	?
COc1cccc(CNc2nc(NCC3CC3)nc3ccsc23)c1	-39%	?	.	.	i	?
CC(C)c1ccc(Cc2cn3cc(-c4cc5ccccc5oc4=O)nc3s2)cc1	1%	?	.	.	0.58µM*	-14%
Cc1ccc(CCNC(=O)C2CC(c3cc(C(F)(F)F)cc(C(F)(F)F)c3)=NO2)cc1 (stereo not drawn)	7%	?	15%	18%	i	10%
CN(Cc1ncc[nH]1)Cc1cn(-c2ccccc2)nc1-c1ccc2c(c1)OCO2	-17%	i	-2%	-17%	i	0%
CCC1Sc2ccc(S(=O)(=O)CCC(=O)Nc3ccc(OC(F)(F)F)cc3)cc2NC1=O (stereo not drawn)	10µM*	i	-11%	0%	i	?
CCOc1cc(C)nc(NCc2ccccc2)n1	-56%	i	-29%	?	i	?
Cc1ccccc1CSCC(=O)Nc1ccccc1-c1ccccc1	-50%	23µM*	0%	0%	i	?
O=C(NCC(c1ccco1)N1CCc2ccccc2C1)c1ccc(Cl)c([N+](=O)[O-])c1 (stereo not drawn)	-2%	i	-2%	1%	i	?
CCCCN(CC)CCCNC(=O)C1CCN(c2ncnc3c2sc2cccc(F)c23)CC1	-37%	i	21µM*	21µM*	i	?
COc1ccc(CC(N)c2csc(NC(=O)Nc3ccccc3C(C)(C)C)n2)cc1 (stereo not drawn)	-99%	i	?	?	i	?
CCN(CC)C(=O)c1ccccc1NC(=O)c1cccc(S(=O)(=O)N2CCC(C)CC2)c1	-3%	i	.	.	i	-1%
CCOC(=O)c1c(S(=O)(=O)NCC(=O)Nc2cccc(SC)c2)c(C)n(C)c1C	-10%	i	.	.	i	-23%
Cc1ccc(S(=O)(=O)N2CCCCC2CCNC(=O)C(=O)NCc2ccncc2)cc1 (stereo not drawn)	-8%	?	2%	-11%	i	-17%
COc1ccc(NS(=O)(=O)c2ccc3[nH]c4c(c3c2)CCCCC4)cc1	-59%	i	.	.	i	?

High-throughput results from PubChem.
